T cruzi growth-1 – inhibitors of T. cruzi proliferation; T. cruzi beta-gal in NIH3T3, GalScreen luminescence, 90 h; inhibition, % at 8.34 µM; 77,000 compounds, 5.9% hits;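 active = mean inhibition above about 93%, with at least 55% of replicates each passing it, limit read from the data, passing the limit was not always enough; inconclusive = only one of those two conditions holds; inactive = neither condition holds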
Pf Dd2 growth – blocks growth of Plasmodium falciparum Dd2 parasites | activity change, % at 10 µM | P. falciparum Dd2 growth, SYBR Green, 72 h; active compounds read low | 94,000 compounds, 2.3% hits; in the data active = activity change below about -80%; inconclusive = no clear call, values can overlap the other calls
C diff growth – blocks growth of Clostridium difficile; growth activity, negative = inhibition, % at 16 µg/mL (by protocol); AID 1259249; Clostridium difficile clinical isolate growth, OD600, 24 h; active compounds read low; 86,000 compounds, 0.25% hits;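 active = mean growth activity at or below -80% and every replicate also at or below -80%; inconclusive = mean at or below -80% but some replicate above -80%; inactive = mean growth activity above -80%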;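 note: 0% = DMSO wells and -100% = levofloxacin 16 µg/mL wells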
T cruzi growth-2 – Trypanosoma cruzi proliferation inhibition. shares compounds with T cruzi growth-1. T. cruzi beta-gal in NIH3T3, GalScreen luminescence, 90 h. inhibition, % at 8.35 µM. AID 651739. 5,600 compounds, 72% hits;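 active = mean replicate inhibition above about 95% and at least 55% of replicates individually reaching it, limit read from the data; inconclusive = only one of the two criteria is met; inactive = neither criterion is met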
T cruzi growth-3 – blocks T. cruzi growth in NIH3T3 host cells; shares compounds with T cruzi growth-1; T. cruzi beta-gal in NIH3T3, GalScreen luminescence, 90 h; inhibition, % at 2.09 µM; 5,600 compounds, 21% hits; AID 651740;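 active = mean inhibition above about 95%, with at least 55% of replicates also reaching it, limit read from the data; inconclusive = meets just one of the two conditions; inactive = meets neither condition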;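 note: plate controls were neutral control median for no effect and positive control median for full effect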
NIH3T3 tox – kills mouse NIH/3T3 fibroblasts | NIH/3T3 viability, CellTiter-Glo ATP luminescence, 90 h | shares compounds with T cruzi growth-1 | AID 651742 | cytotoxicity (signal decrease), % at 8.35 µM | 5,600 compounds, 14% hits;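 active = mean signal decrease across replicates above about 35% based on untreated-well scatter, with enough replicates individually passing, limit read from the data; inconclusive = no rule stated though some were filed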;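 note: 0% = median of neutral control wells and 100% = median of positive control wells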
NIH3T3 tox 2 – kills mouse NIH/3T3 fibroblasts | shares compounds with T cruzi growth-1 | NIH/3T3 viability, CellTiter-Glo ATP luminescence, 90 h | inhibition, % at 24.9 µM | 5,600 compounds, 56% hits | AID 651744;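 active = mean loss of cell viability signal at or above a set limit, and enough replicates individually reaching it; inconclusive = meets only the mean limit or only the replicate share; inactive = meets neither condition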;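 note: 0% = median of neutral control wells and 100% = median of positive control wells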
The depositor's hits bear a star. The list is not random: actives were taken first. Their share in the collection is about 6.8%.

Results for C[C@H](CO)N1C[C@H](C)[C@H](CN(C)C(=O)Nc2ccccc2)OCCCC[C@H](C)Oc2ccc(NC(=O)Cc3ccccc3)cc2C1=O ?
T cruzi growth-1: 38.0; Pf Dd2 growth: -15.3

How did CS(=O)(=O)Nc1ccc2c(c1)[C@H]1C[C@H](CC(=O)N3CCCCC3)O[C@H](CO)[C@H]1O2 do in these assays?
T cruzi growth-1: -74.4; Pf Dd2 growth: 16.6; C diff growth: 2.8

Results for C[C@H](CO)N1C[C@H](C)[C@H](CN(C)C(=O)Nc2cccc(Oc3ccccn3)c2)OCc2cn(nn2)CCCC1=O ?
T cruzi growth-1: 86.0; Pf Dd2 growth: -2.8; C diff growth: 1.7

Results for O=C(Cc1ccncc1)NCC[C@H]1CC[C@@H](NC(=O)C2CCOCC2)[C@@H](CO)O1 ?
T cruzi growth-1: -52.1; Pf Dd2 growth: 9.1; C diff growth: 5.2

Results for CN1[C@@H]2c3ccc(-c4cccc(F)c4)c(=O)n3C[C@@H]2[C@@H](CO)[C@@H]1C(=O)NC1CCCCC1 ?
T cruzi growth-1: 94.5; Pf Dd2 growth: -2.4; C diff growth: 2.7

What do the screens show for `C[C@@H]1CN([C@@H](C)CO)C(=O)c2cc(NS(=O)(=O)c3ccc(Cl)cc3)ccc2O[C@@H](C)CCCCO[C@H]1CN(C)Cc1ccc(C(F)(F)F)cc1`?
T cruzi growth-1: inconclusive; Pf Dd2 growth: -39.6; C diff growth: 28.5; T cruzi growth-2: 80.5; T cruzi growth-3: 113.0*; NIH3T3 tox: 104.1*; NIH3T3 tox 2: 106.3*

What do the screens show for `COc1ccc(CN(C)C[C@@H]2OCCCC[C@H](C)Oc3ccc(NC(=O)Nc4ccccc4)cc3C(=O)N([C@H](C)CO)C[C@@H]2C)cc1`?
T cruzi growth-1: 113.8*; Pf Dd2 growth: -23.0; C diff growth: 3.5; T cruzi growth-2: 88.0; T cruzi growth-3: 109.3*; NIH3T3 tox: 42.7*; NIH3T3 tox 2: 107.3*

How did Cc1ccc(S(=O)(=O)Nc2ccc3c(c2)C(=O)N([C@@H](C)CO)C[C@H](C)[C@H](CN(C)Cc2ccc(C(F)(F)F)cc2)O3)cc1 do in these assays?
T cruzi growth-1: 99.3*; Pf Dd2 growth: -6.0; T cruzi growth-2: 102.8*; T cruzi growth-3: 100.4*; NIH3T3 tox: 10.4; NIH3T3 tox 2: 99.1*

What do the screens show for `C[C@@H]1CN([C@H](C)CO)C(=O)CCCn2nncc2CO[C@@H]1CN(C)Cc1ccc2c(c1)OCCO2`?
T cruzi growth-1: 17.4; Pf Dd2 growth: -22.7

What do the screens show for `C[C@@H]1CCCCO[C@H](CN(C)C(=O)Nc2ccccc2)[C@@H](C)CN([C@@H](C)CO)C(=O)c2cc(NC(=O)c3ccncc3)ccc2O1`?
T cruzi growth-1: 36.9; Pf Dd2 growth: -45.2; C diff growth: -9.8

How did C[C@@H]1CN([C@@H](C)CO)C(=O)c2cc(NS(=O)(=O)c3cccs3)ccc2O[C@@H](C)CCCCO[C@@H]1CN(C)Cc1ccc(C(=O)O)cc1 do in these assays?
T cruzi growth-1: -143.7; Pf Dd2 growth: -19.0; C diff growth: -0.7

Results for C[C@H]1CN([C@@H](C)CO)C(=O)Cc2cc(NS(=O)(=O)c3ccc(Cl)cc3)ccc2O[C@H]1CN(C)Cc1ccc(C(=O)Nc2ccccc2N)cc1 ?
Pf Dd2 growth: -79.9; C diff growth: -0.7

What do the screens show for `Cc1ccc(S(=O)(=O)N(C)C[C@H]2Oc3c(NC(=O)c4ccncc4)cccc3C(=O)N([C@@H](C)CO)C[C@H]2C)cc1`?
T cruzi growth-1: 74.6; Pf Dd2 growth: -21.3; C diff growth: -9.4

Results for COc1ccc(NC(=O)Nc2ccc3c(c2)C(=O)N([C@@H](C)CO)C[C@H](C)[C@H](CN(C)C(=O)Cc2ccccc2)OCCCC[C@H](C)O3)cc1 ?
T cruzi growth-1: inconclusive; Pf Dd2 growth: -65.7; C diff growth: -6.2; T cruzi growth-2: 111.7*; T cruzi growth-3: -3.9; NIH3T3 tox: -10.0; NIH3T3 tox 2: 2.7

How did C[C@@H]1CCCCO[C@@H](CN(C)C(=O)Nc2cccc3ccccc23)[C@H](C)CN([C@H](C)CO)C(=O)c2cc(NC(=O)Cc3ccccc3)ccc2O1 do in these assays?
T cruzi growth-1: 98.2*; Pf Dd2 growth: -86.6*; C diff growth: 15.9; T cruzi growth-2: 101.9*; T cruzi growth-3: 108.5*; NIH3T3 tox: -28.4; NIH3T3 tox 2: 0.9

Compound activity (PubChem BioAssay)
